# Screening results deposited in PubChem BioAssay by National Center for Advancing Translational Sciences (NCATS).
# Shown are actives, neighbours in structure and some others; about 11% of the full set was active somewhere.
# G9a inh: blocks human histone lysine methyltransferase G9a; G9a H3K9 monomethylation, AlphaScreen, 2 h; AID 504332; Potency, µM (highest dose often 102 µM), usual class: inhibitors; actives 8.8% (n = 350,000); note: nearly all actives have a fitted effect of over 75% in size
# Target sequence (Q96KQ7 913-1193 limits assumed): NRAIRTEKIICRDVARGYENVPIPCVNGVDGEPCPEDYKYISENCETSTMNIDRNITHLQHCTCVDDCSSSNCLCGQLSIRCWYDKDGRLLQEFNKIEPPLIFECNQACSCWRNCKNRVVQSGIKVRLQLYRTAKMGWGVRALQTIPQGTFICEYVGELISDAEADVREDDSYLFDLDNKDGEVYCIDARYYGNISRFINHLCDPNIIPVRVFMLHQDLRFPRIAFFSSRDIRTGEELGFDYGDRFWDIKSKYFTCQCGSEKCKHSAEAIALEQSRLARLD
#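 Quantitative HTS format: methyltransferase activity on a biotin-tagged H3K9 peptide is measured by AlphaScreen, using a rabbit anti-monomethyl-H3K9 antibody with streptavidin donor and anti-IgG acceptor beads. Final levels are 20 nM enzyme, 500 nM peptide, 20 uM SAM; 2 h RT.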
# Tau fibril FP: inhibitors of human tau fibril formation; P10636; K18 P301L tau heparin fibrillization, Alexa594 FP, 6 h; Potency, µM (titrated, usually from 57.7 µM), most hits filed as inhibitors; actives 0.39% (n = 280,000); note: nearly all actives have a fitted effect of over 55% in size
# Target sequence (P10636 561-689 P618L limits assumed): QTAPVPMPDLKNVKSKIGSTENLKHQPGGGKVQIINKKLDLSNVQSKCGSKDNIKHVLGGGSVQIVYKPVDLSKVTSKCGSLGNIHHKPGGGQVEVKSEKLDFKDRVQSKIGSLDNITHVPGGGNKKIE
#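 K18 P301L tau (15 uM unlabeled/0.24 uM Alexa 594-labeled, final) + compound + heparin 20 uM final; 100 mM NaOAc pH 7; 6 hr 37 C; ThT 30 uM final added, 1 hr RT; FP ex 555/em 632 nm.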
# Tau ThT inhib: tau fibrillization inhibition (ThT binding); recombinant tau K18 P301L, heparin-induced fibrillization, ThT fluorescence; AID 1460; P10636; Potency, µM (titrated, usually from 57.4 µM), actives largely listed as inhibitors; actives 2.1% (n = 270,000); note: nearly all actives have a fitted effect of over 55% in size
#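 K18 P301L tau (15 uM + 0.24 uM Alexa 594-tagged), heparin 20 uM, NaOAc pH 7, 6 h 37 C; ThT 30 uM, 1 h RT, ex 450/em 510 nm.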
# Coupling enz: coupling enzyme interference in Giardia aldolase counter-screen. actives 0.67% (n = 290,000). coupling enzyme system counterscreen, AmpLite Red fluorescence. activity change, negative = inhibition, % at 58.2 µM, hits read low; in the data active = activity change below about -30%
#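 Fluorescence at 525 nm excitation and 598 nm emission measured inhibition of the coupled detection system without aldolase. Compounds (at 57.5 uM final) were preincubated 10 min at room temperature with coupling enzyme reagent before a 20 min substrate/AmpLite Red step.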
# Tau fluor counter: counter-screen for tau fibril formation inhibitors; tau K18 P301L Alexa594 fluorescence, heparin fibrillization; Potency, µM (highest dose often 57.7 µM); actives 0.93% (n = 280,000); note: nearly all actives have a fitted effect of over 55% in size
#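 Human tau K18 P301L (15 uM unlabeled, 0.24 uM Alexa 594-labeled) in 100 mM sodium acetate pH 7 with 20 uM heparin, 6 hr at 37 C. ThT 30 uM added, 1 hr ambient; Alexa 594 FP and total fluorescence read at 555/632 nm.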
# Sfp PPTase inh: inhibitors of Bacillus subtilis Sfp phosphopantetheinyl transferase. Q9F4F7. Biochemical Sfp PPTase activity, qHTS. actives 3.5% (n = 310,000). Potency, µM, actives largely listed as inhibitors. AID 1490;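 note: the enzyme is Sfp with the accession as filed and its product quenches rhodamine fluorescence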
#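 Fluorescence-quenching assay: 15 nM Sfp-PPTase preincubated 15 min at room temperature with compound, then 5 uM rhodamine-CoA and 12.5 uM BHQ-2-labelled YbbR peptide added. Fluorescence (ex 525/em 598 nm) read at start and after 30 min; difference gives rate.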
# Hits are given with their value; – = inactive; ? = inconclusive; · = not tested or not shown; ! = not active in a repeat; [ ] = another dose, or the depositor's remark. Unless noted, calls come from the whole dose curve; as a rule, active = well fitted curve in the direction sought with a large enough effect; inconclusive = small, poorly fitted or top-dose-only effect, or another doubt; inactive = no such curve, though single readings can be large; an effect the other way counts as inactive or inconclusive.
SMILES,G9a inh,Tau fibril FP,Tau ThT inhib,Coupling enz,Tau fluor counter,Sfp PPTase inh
Cc1ccc(S(=O)(=O)c2c(N)n(/N=C/c3ccco3)c3nc4ccccc4nc23)cc1C,–,?,15.8µM,–,?,–
Cc1ccc(-c2cn3nc(N4CCCC(C(=O)NCc5ccccc5F)C4)sc3n2)cc1 (centres undefined),–,–,?,·,–,·
CCCN(CCC)S(=O)(=O)c1ccc(C(=O)Nc2cccc(-c3nc4ccccc4[nH]3)c2)cc1,–,25µM,–,·,?,·
CC(=O)Nc1sc2c(c1C(c1cccc(Cl)c1)N1CCN(CCO)CC1)CCCC2 (centres undefined),50.1µM,–,?,–,–,–
O=C(c1ccccc1)c1coc2c1C(=O)c1ccccc1C2=O,45µM,–,13µM,–,?,?
CC1CC(C)CN(CCOc2ccc(Br)cc2)C1 (centres undefined),11µM,–,–,–,–,–
NNc1nc2sc3c(c2c(=O)n1C1CCCCC1)CCN(Cc1ccccc1)C3,50µM,–,?,–,?,–
CCc1noc(C)c1C(=O)NNC(=O)c1cc(OC)c(OC)c(OC)c1,6.3µM,·,·,·,·,·
CCCSc1nc2c(c(=O)[nH]1)C(c1ccc(O)c(OCC)c1)CC(=O)N2 (centres undefined),–,–,–,·,–,·
COc1ccc(CNc2n[nH]c(-c3ccco3)n2)cc1OC,–,–,–,·,–,·
Cc1ccc(-c2nc(C)c(CCNC(=O)c3cccs3)s2)cc1,–,–,?,·,–,·
Cc1c(C(=O)NCc2cccnc2)sc2nc(-c3ccc(F)cc3)cn12,45µM,–,–,–,–,–
CC1CCN(c2ccc(NC(=O)Cc3ccccc3)cc2)CC1,·,–,–,–,–,–
CCN(CC)P1(=O)OC(c2cc(OC)c(OC)c(OC)c2)=Nc2c1c(C)nn2-c1ccccc1 (centres undefined),50.1µM,–,–,–,–,–
COCCNCC#CCOc1ccc(OC)cc1,?,–,–,–,–,–
CCOc1ccc(S(=O)(=O)N2CCC(C(=O)N3CCN(c4ccccc4F)CC3)CC2)cc1C,·,·,·,·,·,–
COc1ccc(/C(O)=C2\C(=O)C(=O)N(CCN(C)C)C2c2cccc(OC)c2OC)cc1Cl (centres undefined),45µM,–,–,–,–,–
CCCn1c(N)c(C(=O)CSc2ncnc3sccc23)c(=O)n(C)c1=O,–,·,·,·,·,·
O=C(O)c1ccccc1C(=O)Nc1ccc(Nc2ccc([N+](=O)[O-])cc2[N+](=O)[O-])cc1,?,·,·,–,·,–
O=C(N/N=C/c1cccc([N+](=O)[O-])c1)C1COc2ccccc2O1 (centres undefined),–,–,–,–,–,–
CCOc1ccc(-c2cc(N)n(S(=O)(=O)c3cccc4nsnc34)n2)cc1,22µM,–,·,–,?,–
COc1ccc([N+](=O)[O-])cc1NC(=O)CC1SC(=Nc2cccc(C)c2C)N(/N=C/c2cccc(OC)c2OC)C1=O (centres undefined),35.5µM,–,–,–,–,–
COc1cc(/C=N/NS(=O)(=O)c2ccc(C(C)(C)C)cc2)cc([N+](=O)[O-])c1O,18µM,–,?,–,–,–
Clc1ccccc1Nc1ncnc2c1nc1n2CCCCC1,–,–,–,·,–,·
COCCN(CC(=O)Nc1cccc(C)c1C)C(=O)c1ccc(-n2cccn2)cc1,–[2.33 µM],·,·,·,·,·
SMILES,G9a inh,Tau fibril FP,Tau ThT inhib,Coupling enz,Tau fluor counter,Sfp PPTase inh
CCOC(CNC(=O)c1ccc(N2CCc3ccccc32)c([N+](=O)[O-])c1)OCC,11µM,?,13µM,–,?,–
C=Cc1ccc(Cn2c(=O)n(-c3cccc(C)c3)c(=O)c3c2c2cc(C)ccc2n3C)cc1,–,–,–,·,–,·
CCC(=O)Nc1nnc(S(=O)(=O)N(C)Cc2ccccc2)s1,–,?,–,·,–,·
CSc1nnc(-c2sc3cc(C(F)(F)F)cnc3c2-c2cccnc2)n1C,50µM,–,–,–,–,–
Cc1cc(O)c(C(C)C)cc1N=Nc1ccccc1C(=O)O,40µM,–,6.3µM,–,–,–
Cc1[nH][nH]c(=O)c1C(c1ccc(-c2ccc(Cl)c(Cl)c2)o1)c1c(C)[nH][nH]c1=O,11µM,?,8.9µM,-45,?,56µM
C=C(C)C1CC=C(CN2CCC(C(=O)OCC)CC2)CC1 (centres undefined),?,–,–,–,–,–
O=C(c1ccc(Cl)cc1)c1c[nH]c(C(=O)NNc2ccccc2)c1,20µM,–,?,–,–,–
CCCCc1cc(=O)oc2c(C)c(OCC(=O)N3CCC(C(=O)O)(c4ccccc4)CC3)ccc12,3.2µM,·,·,–,·,–
COc1cccc(C(C(=O)NC(C)(C)C)N(Cc2ccc(F)cc2)C(=O)CCC(=O)Nc2cc(C)on2)c1OC (centres undefined),–,·,·,–,·,–
Cc1c(C(C)C[C@H](C)O)oc(=O)c2c1Oc1c(C)c(C(C)C[C@H](C)O)oc(=O)c1C2 (some centres undefined),–[2.33 µM],·,·,·,·,·
CCCN(CCC)C1CC(=O)N(Cc2ccccc2)C1=O (centres undefined),25.1µM,–,–,–,–,?
COc1ccc(C(=O)n2nc(-c3ccco3)nc2SC)cc1OC,20µM,–,–,–,–,?
CCCN(CCC)CC(O)Cn1cc(/C=C/C(=O)c2ccc(OCC)cc2)c2ccccc21 (centres undefined),–,–,8.9µM,·,?,·
CCN1C(=O)/C(=C/C=C2\C=CN(CC)c3ccccc32)SC1=S,8.9µM,?,2.2µM,-36,?,45µM
O=C(Nc1ccc([N+](=O)[O-])cc1)c1cc(-c2ccccn2)nc2c(Cl)cccc12,–,–,–,–,–,–
CCOC(=O)c1ccc(NC(=S)NC(=O)c2cncc(Br)c2)cc1,?,·,·,–,·,–
COc1ccc(CNC(=O)c2ccc3c(c2)CCN3S(=O)(=O)c2ccc(Cl)cc2)cc1,–,–,–,·,–,·
COc1ccc(S(=O)(=O)NC2(C(F)(F)F)NC(=O)N(CCc3ccccc3)C2=O)cc1 (centres undefined),44.7µM,–,–,–,–,–
COc1c(Cl)cc(C(=O)Nc2cccc(-c3nc4ccccc4[nH]3)c2)cc1Cl,–,22µM,?,·,?,·
CC1(C)Cc2c(cnn2-c2cccc(F)c2)C(NC(=O)CN2CCCC2=O)C1 (centres undefined),·,·,·,–,·,–
CCOC(=O)c1c(O)c2c([nH]c1=O)CCCC2,–[2.33 µM],–,–,–,–,–
COc1cc(OC)cc(C(=O)NCC(=O)OCC(=O)Nc2ncc(Cl)cc2Cl)c1,71µM,–,–,–,–,–
COc1ccccc1OCC(=O)Nc1ccccn1,20µM,–,–,–,–,–
CCc1ccc2oc(-c3cc(N=Cc4cccc(OC)c4O)ccc3O)nc2c1,–[12.7 µM],–,14µM,–,?,–
SMILES,G9a inh,Tau fibril FP,Tau ThT inhib,Coupling enz,Tau fluor counter,Sfp PPTase inh
O=C1/C(=C/c2ccco2)SC(=S)N1CC1CCCO1 (centres undefined),?,?,20µM,–,?,17.8µM
COc1ccc(C(=O)n2nc(-c3ccco3)nc2NCc2cccs2)cc1,10µM,–,?,·,?,·
CN1C(=O)c2ccccc2Sc2ccc(NC(=O)N3CCN(c4cccc(Cl)c4)CC3)cc21,–,–,–,·,?,·
COc1ccc(NCCC(O)c2ccc(Cl)cc2)cc1 (centres undefined),?,·,·,–,·,–
CCCN1CCc2nc(N3CCN(c4ncccn4)CC3)ncc2C1,32µM,–,?,·,–,·
CCC1CCCCN1C(=O)c1sc(-n2nc(C)c(Cc3ccccc3)c2C)nc1C (centres undefined),–,–,–,·,–,·
